# Unmarked numbers belong to inactive results. Calls of active or inactive are those of the source. No rule for the calls is given here.
# Assay: Biochemical counterscreen for C difficile toxins, absence of UDPG, inhibitor dose response (AID 720650)
# Conditions: series mostly up to 19.5 µM; activity change, negative = inhibition: at the top concentration
Compound,"activity change, negative = inhibition",AC50
N#C/C(=C\c1ccc(N2CCOCC2)o1)C(=O)Nc1ccc(O)cc1,10.9%,–
O=C(Nc1nnc(-c2ccco2)o1)C1CC1,–,> 39 µM
Cc1ccccc1NS(=O)(=O)c1ccc(OCC(=O)N2CCCCC2)cc1,7.54%,–
COCCNc1cc(N)c([N+](=O)[O-])cc1[N+](=O)[O-],-5.68%,–
CCc1ccc(NC(=O)c2cc(C)on2)cc1,-14.7%,–
COC(=O)c1sc2nc(SCc3ccccc3C)n(N)c(=O)c2c1C,4.71%,–
COc1ccccc1/C=N/NC(=O)CC(=O)NCc1ccccc1,–,> 39 µM
COC1=C/C(=C/c2c(N)n3nc(CC(=O)N4CCOCC4)sc3nc2=O)C=CC1=O,0.548%,–
O=C(CSc1nc2ccccc2[nH]1)NC1CCCc2ccccc21 (stereo unspecified),–,> 39 µM
O=C1/C(=C/c2cccnc2)SC(=NCc2ccccc2)N1Cc1ccccc1,-7.63%,–
CCN(CC)CCNC(=O)C1CCN(S(=O)(=O)c2c(C)noc2/C=C/c2ccccc2F)CC1,-10.2%,–
COc1ccccc1OCC(=O)Nc1ccc(-c2nnc(-c3ccco3)o2)cc1,–,> 39 µM
O=C(COc1ncnc2ccccc12)NCCc1ccc(F)cc1,1.52%,–
Cn1c(=O)[nH]c(=O)c2c1[nH]c(=S)n2Cc1ccc(Cl)cc1,–,> 39 µM
COc1ccc(C2=NS(=O)(=O)N(C)C(C(=O)NC(C)c3ccccc3)=C2)cc1 (stereo unspecified),-15.3%,–
Cc1ccc(C)c2c1cc(C)c1nnc(SCC(=O)NCc3ccc4c(c3)OCO4)n12,–,13.1 µM (active)
Cc1cc(-c2ccc(NS(=O)(=O)c3ccccc3)c(C)c2)ccc1NS(=O)(=O)c1ccccc1,-6.17%,–
CC(C)Cc1[nH]c(=O)c(C#N)c2c1CCC2,0.92%,–
Cc1cc(NC(=O)CCCN2C(=O)c3cccc4cccc(c34)C2=O)no1,4.82%,–
COC(=O)/C=C/C(=O)Nc1ccc(O)c(Cl)c1,–,13.6 µM (active)
CCOC(=O)/C(=N/Nc1ccc(Br)cc1)N1CC(C)OC(C)C1 (stereo unspecified),–,0.615 µM (active)
